Hit rate of the full screen: of about 310,000 compounds, about 14,000 (4.5%) showed an effect of 50% or more. Effects have a minus sign here. Only a selection was taken, and strong results are over-represented in it overall.
These molecules were tested against human ether-à-go-go-related gene (hERG) potassium channel (human, UniProt Q12809) (assay: primary screen, population patch clamp on CHO cells stably expressing hERG; higher = less effect of the substance).
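Further: peak tail current of the secondary pulse compared with the same well before compound.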

Chain of human ether-à-go-go-related gene (hERG) potassium channel (Q12809 whole entry, looked up): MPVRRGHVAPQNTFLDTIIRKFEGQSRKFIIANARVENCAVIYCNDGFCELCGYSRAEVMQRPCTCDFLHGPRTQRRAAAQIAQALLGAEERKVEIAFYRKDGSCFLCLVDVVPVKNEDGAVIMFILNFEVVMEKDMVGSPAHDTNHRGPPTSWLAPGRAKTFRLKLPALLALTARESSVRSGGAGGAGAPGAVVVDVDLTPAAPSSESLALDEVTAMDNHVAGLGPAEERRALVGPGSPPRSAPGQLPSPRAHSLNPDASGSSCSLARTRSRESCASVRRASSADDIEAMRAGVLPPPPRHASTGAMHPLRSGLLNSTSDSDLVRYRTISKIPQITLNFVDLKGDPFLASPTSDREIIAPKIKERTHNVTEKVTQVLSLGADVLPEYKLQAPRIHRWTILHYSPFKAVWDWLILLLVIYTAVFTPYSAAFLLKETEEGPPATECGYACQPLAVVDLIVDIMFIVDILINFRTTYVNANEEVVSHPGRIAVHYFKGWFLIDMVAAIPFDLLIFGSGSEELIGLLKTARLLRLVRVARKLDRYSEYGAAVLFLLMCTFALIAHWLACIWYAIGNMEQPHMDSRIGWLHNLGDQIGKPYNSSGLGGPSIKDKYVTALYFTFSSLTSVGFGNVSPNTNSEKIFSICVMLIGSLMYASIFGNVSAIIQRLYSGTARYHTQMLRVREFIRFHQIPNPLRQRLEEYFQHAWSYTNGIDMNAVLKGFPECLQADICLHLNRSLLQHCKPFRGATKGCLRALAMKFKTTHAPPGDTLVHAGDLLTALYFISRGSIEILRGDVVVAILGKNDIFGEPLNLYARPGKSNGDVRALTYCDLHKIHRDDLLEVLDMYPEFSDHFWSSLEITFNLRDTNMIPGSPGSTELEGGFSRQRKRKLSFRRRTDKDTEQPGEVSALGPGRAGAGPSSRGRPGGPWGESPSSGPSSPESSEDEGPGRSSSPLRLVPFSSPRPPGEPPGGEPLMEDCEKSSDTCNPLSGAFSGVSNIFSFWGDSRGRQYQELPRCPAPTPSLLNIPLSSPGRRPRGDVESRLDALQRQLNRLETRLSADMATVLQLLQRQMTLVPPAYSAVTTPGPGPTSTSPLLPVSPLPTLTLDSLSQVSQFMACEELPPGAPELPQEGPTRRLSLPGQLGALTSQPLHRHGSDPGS

Row | SMILES | hERG current change (%, negative = inhibition) at 10uM
1 | COc1ccccc1CNS(=O)(=O)c1cc(C)ccc1OC | 9.32%
2 | CCN(CC)CCn1c(=S)[nH]c2ncccc2c1=O | -20.5%
3 | Cc1cc(-c2ccccc2)nc2cc(C(=O)NCCCn3ccnc3)nn12 | -22.2%
4 | CCCNC(=O)Cn1cccc1C(=O)c1ccccc1 | 14.7%
5 | COc1ccccc1C(=O)NNC1=C(C(=O)C(F)(F)F)CCC1 | -2.03%
6 | CCOC(=O)C(=O)Nc1ccc(S(=O)(=O)N2CCOCC2)cc1OC | 4.78%
7 | CCOC(=O)c1cc2c(=O)n3ccccc3nc2n(CC2CCCO2)c1=NC(=O)/C=C/c1ccccc1 (stereo not drawn) | -35.7%
8 | CC(NC(=O)COc1ccccc1Cl)c1ccccc1 (stereo not drawn) | 7.82%
9 | O=C(COC(=O)c1cccs1)Nc1ccc(F)c(F)c1 | 12.2%
10 | O=C(NCc1ccc2c(c1)OCO2)c1ccc(CN2CCOCC2)cc1 | 15.3%
11 | CCOC(=O)c1cccc(NC(=O)c2ccc(F)cc2F)c1 | -16.1%
12 | O=C1C=C(c2cccc(Cl)c2)C[C@@H](c2ccc(Cl)cc2)C1 | 24.4%
13 | Cc1ccc2nc3nc(NCC4CCCO4)c(C(=O)NC4CCCC4)cc3c(=O)n2c1 (stereo not drawn) | -75.6%
14 | CC1(C)CC2CC(C)(CN2C(=O)c2ccc([N+](=O)[O-])cc2)C1 (stereo not drawn) | -62.4%
15 | CC(C)Oc1ccccc1OCCN(C)C.O=C(O)C(=O)O | 6.22%
16 | CCN(CC)CCCN(Cc1cc2cc(OC)ccc2[nH]c1=O)C(=O)Nc1ccccc1 | -55.3%
17 | CN1CCN(CCCCOc2ccccc2-c2ccccc2)CC1.O=C(O)C(=O)O | -38.2%
18 | Cc1ccccc1NC(=O)c1ccc(Cl)c(NC(=O)c2ccncc2)c1 | -32.1%
19 | O=C(COc1cc(F)ccc1[N+](=O)[O-])Nc1ccc(N2CCOCC2)cc1 | 7.65%
20 | CCN(CC(=O)NCc1ccc(F)cc1)CC(=O)Nc1cc(S(=O)(=O)N(C)C)ccc1C | -75.6%
21 | Cc1ccc(/C=C/C(=O)N2CCCC(C)C2)cc1 (stereo not drawn) | -8.25%
22 | CC(C)N1CCN(Cc2cccc([N+](=O)[O-])c2)CC1 | -2.13%
23 | Cc1ccccc1Cn1cc(NC(=O)CCCn2nc([N+](=O)[O-])cc2C)cn1 | -7.52%

Row | SMILES | hERG current change (%, negative = inhibition) at 10uM
24 | CCOc1cc2c(cc1OCC)-n1cccc1C(c1ccc(OC)cc1)NC2.Cl (stereo not drawn) | -48.1%
25 | c1ccc(-c2cnnn2-c2ccccc2)cc1 | 12.7%
26 | C/C(=N\OC(=O)Nc1ccccc1)c1ccc(C)cc1 | -15.9%
27 | COc1ccc(-c2cn(CCC(=O)NCc3ccc(C)cc3)c(-c3ccncc3)n2)cc1 | -21.3%
28 | COc1nc(-c2ccccc2)ccc1-c1noc(-c2cccnc2)n1 | 5.15%
29 | CCOC(NC(=O)c1ccccc1)C(NC(=O)c1ccccc1)OCC (stereo not drawn) | -0.069%
30 | Cc1ccccc1CC1(CO)CCCN(Cc2nc(-c3cccs3)oc2C)C1 (stereo not drawn) | -61.1%
31 | COc1ccc(-c2nn(CCC#N)cc2C(=O)Nc2ccccc2)cc1OC | -6.03%
32 | Cc1[nH]n(-c2ccccc2)c(=O)c1/C=N/NC(=O)c1ccccc1F | 2.32%
33 | CCN(CC)S(=O)(=O)c1cccc(C(=O)Nc2nncs2)c1 | 1.66%
34 | S=c1[nH]nc(COc2ccc(Cl)cc2Cl)n1-c1ccccc1 | 19.1%
35 | CCOc1ccc(NC(=O)CSc2nc3ccccc3c(=O)n2CCCC(=O)N2CCCC2)cc1 | -23.8%
36 | O=C1NC(=O)N(c2ccc(Cl)cc2)C(=O)/C1=C\c1ccc(Sc2nc3ccccc3[nH]2)o1 | -65.6%
37 | Cc1cc(C)c(Cn2c3ccccc3c3cnn(CC(=O)NCCN4CCOCC4)c(=O)c32)c(C)c1 | 2.31%
38 | Cc1ccc(NC(=O)Cn2c(=O)n(Cc3ccco3)c(=N)c3c4c(sc32)COC(C)(C)C4)cc1 | -7.76%
39 | Cc1cc(NCCCn2ccnc2)n2nc(C)c(-c3ccc(Cl)cc3)c2n1 | -71.8%
40 | Cc1ccc(NS(=O)(=O)c2cccc(C(=O)NCc3ccccn3)c2)cc1 | -68.5%
41 | COC(=O)C1=C(C(=O)OC)[C@@H]2N(C)c3ccc(OC)cc3[C@@]23C[C@@H](C(=O)OC)N(C(=O)c2ccc(Br)cc2)C3=N1 | -17.7%
42 | c1ccc(CCN2CCC(N3CCN(c4ccccc4)CC3)CC2)cc1 | -66.4%
43 | Cc1nc2ncnn2c(C)c1CCC(=O)N1CCc2ccccc21 | -80.6%
44 | c1ccc(N2CCN(Cc3ccnc4ccccc34)CC2)cc1 | -0.764%
45 | COC(=O)[C@H](CC(C)C)NC(=O)N1CCC(C)CC1 | 16.7%

From PMC4336329 (PLoS ONE, 2015)
